Assay outcomes: PubChem BioAssay, several laboratories
HePTP inh: human HePTP phosphatase inhibition; recombinant HePTP phosphatase activity, OD absorbance; inhibition, % at 20 µM; 110,000 compounds, 0.64% hits; in the data active = inhibition above about 50%;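 note: plate controls were vehicle for no effect and reference inhibitor for full effect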
Candida biofilm: kills Candida albicans biofilms. 85,000 compounds, 0.14% hits. AID 834. inhibition, % at 6 µM. C. albicans biofilm + clotrimazole, Alamar Blue;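 active = inhibition above 20%; inactive = inhibition below 20%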;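 note: preformed 24 hr biofilms exposed to compound for 48 hr; 0% = biofilm without compound and 100% = blank killed by clotrimazole plus chlorhexidine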
FXIa inh mix: blocks human factor XIa in pooled compound mixtures | P03951 | purified FXIa, fluorogenic substrate | inhibition, % at 5 µM | 62,000 compounds, 0.19% hits | AID 680;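 note: each value is inhibition by a whole ten-compound pool holding the compound; 0% = enzyme with no mixture and 100% = wells lacking enzyme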
D1 mod: D1 dopamine receptor (human) allosteric modulation | AID 641 | B-score at 10 µM | P21728 | 58,000 compounds, 5.9% hits | HEK293 D1, CRE-luciferase, dopamine EC30 potentiation; actives deviate in either direction;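 active = luminescence count or its row- and column-corrected plate score outside the 99.7% band of the plate's sample wells, on either side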
TNAP act DEA: activates human TNAP at intermediate phosphate acceptor concentration; P05186; activation factor at 20 µM; 64,000 tested, under 10 active; purified TNAP, CDP-star luminescence, 100 mM DEA, 30 min; active compounds read high; scale: 0 levamisole-inhibited, 1 vehicle-only enzyme; AID 813;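 active = activation factor of at least 2 at 20 µM, relative to controls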
FXIIa inh mix: blocks human factor XIIa in pooled compound mixtures. P00748. 62,000 compounds, 0.2% hits. inhibition, % at 5 µM. purified FXIIa, fluorogenic substrate. AID 684;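 note: 0% = enzyme without compound and 100% = no enzyme blank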
Target sequence (P00748 20-372 limits assumed): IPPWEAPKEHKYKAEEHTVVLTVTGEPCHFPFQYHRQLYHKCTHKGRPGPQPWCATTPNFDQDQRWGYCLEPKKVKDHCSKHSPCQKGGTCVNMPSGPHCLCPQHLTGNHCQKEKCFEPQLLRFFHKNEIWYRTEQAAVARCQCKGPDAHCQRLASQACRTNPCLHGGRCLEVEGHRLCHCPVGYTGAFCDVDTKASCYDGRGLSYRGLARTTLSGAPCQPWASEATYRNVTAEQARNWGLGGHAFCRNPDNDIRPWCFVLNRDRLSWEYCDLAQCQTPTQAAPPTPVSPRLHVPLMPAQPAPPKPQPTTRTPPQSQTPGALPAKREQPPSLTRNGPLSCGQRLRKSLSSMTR
Target sequence (P00748 373-615 limits assumed): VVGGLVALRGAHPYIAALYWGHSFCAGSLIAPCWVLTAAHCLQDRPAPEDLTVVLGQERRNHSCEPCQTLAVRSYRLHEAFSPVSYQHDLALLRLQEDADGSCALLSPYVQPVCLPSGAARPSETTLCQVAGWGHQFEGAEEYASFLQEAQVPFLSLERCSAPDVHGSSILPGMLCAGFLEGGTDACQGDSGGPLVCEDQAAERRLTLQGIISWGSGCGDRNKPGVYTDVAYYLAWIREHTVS
D1 mod confirm: D1 receptor (human) allosteric modulation, confirmed; luminescence at 10 µM; shares compounds with D1 mod; HEK293 D1 CRE-luciferase, dopamine EC30 potentiation; active compounds read high; 2,200 compounds, 88% hits; AID 642;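 active = luminescence in either of two replicates above the same-plate mean plus 3 SD of the low-dose dopamine control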
D1 ag no DA: D1 (human) signaling in absence of dopamine; shares compounds with D1 mod; HEK293 D1 CRE-luciferase, luminescence, no dopamine; active compounds read high; luminescence at 10 µM; 1,900 compounds, 0.8% hits; AID 646; in the data active = luminescence above about 3900
Isoprot counter: alters isoproterenol CRE-luciferase response in HEK293 cells; HEK293 D1 CRE-luciferase, isoproterenol EC30 counter-screen; active compounds read high; luminescence at 10 µM; shares compounds with D1 mod; AID 647; 2,200 compounds, 63% hits;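 active = luminescence in either replicate above plate mean of wells with a partly effective reference agonist dose plus 3 SD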;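 note: isoproterenol raises cAMP through native beta-adrenoceptor Gs so signal bypasses D1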
Numbers without * were called inactive; / = no result given. Only a selection was taken, and hits are over-represented in it overall. Cut-off read from the data, not from the text of the source, unless noted: active = inhibition above about 20% (passing the limit was not always enough); inactive = the rest.

SMILES	HePTP inh	Candida biofilm	FXIa inh mix	D1 mod	TNAP act DEA	FXIIa inh mix	D1 mod confirm	D1 ag no DA	Isoprot counter
CC1CCc2nc(NCCO)nc(C(F)(F)F)c2C1 (stereo unspecified)	14	0	6	7.5*	0.9	-15	13160*	1232	3040*
NS(=O)(=O)c1ccc(CCNC(=O)C2CCCCN2S(=O)(=O)c2ccccc2)cc1 (stereo unspecified)	-5	7	0	3.5*	0.9	4	5988	1656	2696
Cc1sc2nc(SCC(=O)NCc3ccco3)n(CCc3ccccc3)c(=O)c2c1C	-4	2	6	0.27	1	8	/	/	/
COc1cccc(Cn2nnc(C(=O)NCc3ccc(F)cc3)c2N)c1	-8	15	7	1.3	1.1	10	/	/	/
Fc1cccc(-n2c(-c3ccco3)nc3nc4ccccc4nc32)c1	-3	5	-10	9.2*	1	11	16260*	1552	4728*
Cc1c(C#N)c2ccccc2n1CC(=O)NCC1CCCO1 (stereo unspecified)	2	/	0	3.8*	0.9	9	5268	1692	2976
COc1cccc(NS(=O)(=O)c2ccc(OC)c(Br)c2)c1	-7	/	/	/	/	/	/	/	/
NC1=NC(=O)/C(=C\c2ccc(-c3cccc(C(=O)O)c3)o2)S1	-5	/	/	/	/	/	/	/	/
COc1ccc(/C=N/N(C)c2cc(C)nc(-c3ccccc3O)n2)cc1	-2	/	/	/	/	/	/	/	/
CC(C)C1C(C#N)=C(N)Oc2n[nH]c(-c3ccccc3)c21 (stereo unspecified)	-8	8	/	3.8*	/	/	13728*	1660	2760
CCOC(=O)c1c(NC(=O)C2CCCCC2)sc(C(=O)N(CC)CC)c1C	-15	/	/	/	/	/	/	/	/
COc1ccc(-c2nn3c(-c4ccccn4)nnc3s2)cc1OC	1	/	/	/	0.9	/	/	/	/
COc1cccc(C(=O)NCC(c2cccnc2)N2CCN(c3ccccc3OC)CC2)c1 (stereo unspecified)	5	/	6	/	0.9	3	/	/	/
CCOc1ccc(C(=O)NCC(=O)OC(C)C(=O)NCc2ccco2)cc1OCC (stereo unspecified)	1	-5	6	6*	0.9	6	5900	/	2648*
COc1ccc(-c2ccc(=O)n(Cc3cc(=O)n4ccccc4n3)n2)cc1	8	1	-29	26*	0.9	8	20696*	1572	4180*
CCOC(=O)c1oc2ccccc2c1NC(=O)c1ccccc1OC	-1	2	-1	4.5*	0.8	10	11400*	1632	4680*
Cn1c(=O)[nH]c(=O)c2c1nc(N1CCCCCC1)n2CCCSc1nc2ccccc2o1	21	7	6	7.3*	1.1	-21	7696*	1592	6660*
CC1=C(C)CC2C(=O)N(c3ccc([N+](=O)[O-])cc3)C(=O)C2C1 (stereo unspecified)	4	/	/	/	/	/	/	/	/
Cc1cc(C)c2c(n1)nn1c(N3CCN(c4ccccn4)CC3)cc(C)nc21	4	8	-6	-0.81	1	1	/	/	/
O=C1S/C(=C/c2ccc(Cl)c(Cl)c2)C(=O)N1c1ccccc1	5	/	/	/	/	/	/	/	/
CCCCN=C(CCC)C1=C(O)CC(C)(C)CC1=O	0	/	/	/	/	/	/	/	/
Oc1ccc(-c2nc3cnccn3c2Nc2ccc3c(c2)OCCO3)cc1	8	5	10	2.8*	0.9	1	9088*	1484	3604*
CCOC(=O)C(CCSC)NC(=O)CN (stereo unspecified)	-1	0	-7	4.8*	0.9	2	6764	1616	2624
N#Cc1nc(-c2ccccc2F)oc1N1CCCC1	5	-2	-1	6.4*	0.9	-1	11832*	1568	3016*
CCC(C)Sc1nc2c(c(=O)[nH]c(=O)n2C)n1CCc1ccccc1 (stereo unspecified)	/	12	/	21*	/	/	20608*	1572	6900*
Cc1ccc(OCC(=O)Nc2cc(C(F)(F)F)cc(C(F)(F)F)c2)cc1C	0	/	/	/	/	/	/	/	/
CCn1c(N2CCN(CC(=O)c3c(C)n(C)c4ccccc34)CC2)nc2c1c(=O)[nH]c(=O)n2C	2	6	7	3.5*	0.9	1	8636*	1416	4064*
Cc1cc(NCCCn2ccnc2)n2c(nc3ccccc32)c1C#N	-6	5	-9	3.9*	1	14	7832*	1564	2312
Cc1ccc(N/C(=N\S(=O)(=O)c2ccccc2)Nc2nc(C)cc(C)n2)cc1	-9	/	/	/	/	/	/	/	/
